Measured values published in PubChem BioAssay (NCATS).
Results filed as inconclusive are left out. Calls of active or inactive are those of the source. Calls follow the shape of the dose curve; as a rule, active = well fitted curve in the direction sought with a large enough effect; inconclusive = small, poorly fitted or top-dose-only effect, or another doubt; inactive = no such curve, though single readings can be large; an effect the other way counts as inactive or inconclusive.

Key:
[1] = target: Thioredoxin reductase 1, cytoplasmic (Rattus norvegicus) (UniProt O89049); test: qHTS Assay for Substrates of Mammalian Selenoprotein Thioredoxin Reductase 1 (TrxR1) (AID 488772);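 also: NADPH fluorescence in the first read after selenite addition and not the 8 min delta; series mostly up to about 57 µM; a drop in NADPH fluorescence below the no-compound background marks a TrxR1 substrate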
Outline: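 Quantitative HTS in Tris-HCl buffer at pH 7.5 with EDTA and Tween-20, using rat TrxR1, 400 uM NADPH and 400 uM selenite (final). A fall in initial NADPH fluorescence relative to background marked substrate behaviour.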

[2] = target: Thioredoxin reductase 1, cytoplasmic (Rattus norvegicus) (UniProt O89049); test: qHTS Assay for Inhibitors of Mammalian Selenoprotein Thioredoxin Reductase 1 (TrxR1) (AID 488773); settings: Potency: inhibition; also: nearly all actives have a fitted effect of over 40% in size; also: potency is read from the fitted curve at half-maximal effect
Outline: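 Steps: enzyme (90 nM) plus NADPH (400 uM final), 5 min at ~22 deg C; compound added, 15 min; selenite (400 uM final) added; fluorescence followed for 8 min. Concentration-response curves derived from the normalized delta values.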

[3] = target: Flap endonuclease 1 (Homo sapiens) (UniProt P39748); test: qHTS Validation Assay for the Inhibitors of Human Flap endonuclease 1 (FEN1) (AID 488816); also: potency is read from the fitted curve at half-maximal effect
Outline: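 FEN1, dispensed as a 10 nM reagent, was preincubated with pin-transferred compounds for 15 min at room temperature before substrate was added (50 nM final). Plates were read at 0 and 15 min, and a four-parameter Hill equation was fitted to the concentration-response data.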

[4] = target: M-phase phosphoprotein 8 (Homo sapiens) (UniProt Q99549); test: qHTS Validation Assay for Inhibitors for MPP8 Chromodomain Interactions with Methylated Histone Tails (AID 488949); also: nearly all actives have a fitted effect of over 55% in size; also: potency is read from the fitted curve at half-maximal effect
Outline: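 Disruption of the preformed MPP8–trimethyl-H3K9 peptide complex (both 50 nM, 30 min, RT) is measured after 30 min compound exposure, using AlphaScreen proximity beads; aurintricarboxylic acid titration serves as plate control.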

[5] = target: Chromobox protein homolog 1 (Homo sapiens) (UniProt P83916); test: qHTS Validation Assay for Inhibitors of HP1-beta Chromodomain Interactions with Methylated Histone Tails (AID 488953); also: nearly all actives have a fitted effect of over 50% in size; also: potency is read from the fitted curve at half-maximal effect
Outline: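 HP1-beta (50 nM) was preincubated 30 min at room temperature with biotinylated H3(1-18)K9me3 peptide (50 nM) in PBS pH 7.4, 0.01% Tween-20, then with compounds 30 min. AlphaScreen signal was read after streptavidin donor/nickel chelate acceptor beads (10 ug/mL final).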

[6] = target: Methanococcus maripaludis chaperonin (MmCpn) (UniProt Q6LX38); test: High-Throughput Screening for Modulators of Cytosolic Chaperonin Activity: MmCpn Primary Screen (AID 488978); also: potency is read from the fitted curve at half-maximal effect
Outline: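 Measures ATPase turnover of the M. maripaludis chaperonin (50 nM final) against 30 uM ATP over 10 min at 37C, with compound added 5 min beforehand at room temperature. ADP is quantified by HTRF immunodetection.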

[7] = target: Transient receptor potential cation channel subfamily V member 1 (Homo sapiens) (UniProt Q8NER1); test: HTS Assay for Compounds that Act as Enhancers of the Vanilloid Receptor 1 (AID 488979)
Outline: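 TRPV1-expressing cells loaded with Fluo-8 calcium dye; compounds added and calcium influx read kinetically for 3 min (agonist phase), then capsaicin at EC20 added and read 2 min more for enhancement. Fluorescence ex 480/em 520 nm.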

[8] = target: Thyrotropin receptor (Homo sapiens) (UniProt P16473); test: qHTS Assay for Antagonists of the Thyroid Stimulating Hormone Receptor (AID 488980); also: series mostly up to about 58 µM
Outline: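 Cells expressing human TSHR (HEK293) are dispensed in HBSS/HEPES containing 70 uM RO 20-1724, compound is added, then TSH at EC80 (4 nM final). Antibody in lysis buffer follows, 30 minutes at room temperature before HTRF detection.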

[9] = target: D(1A) dopamine receptor (Homo sapiens) (UniProt P21728); test: HTS Assay for Allosteric Agonists of the Human D1 Dopamine Receptor: Primary Screen for Agonists (AID 488981); also: potency is read from the fitted curve at half-maximal effect
Outline: (§1)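 Tetracycline-induced HEK293 T-REx cells force-coupled to calcium signalling were incubated overnight at 30 C and dye-loaded at room temperature. Calcium flux over 180 s after compound addition flagged agonists; a further 180 s read after EC20 dopamine flagged potentiators.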

[10] = target: D(1A) dopamine receptor (Homo sapiens) (UniProt P21728); test: HTS Assay for Allosteric Agonists of the Human D1 Dopamine Receptor: Primary Screen for Potentiators (AID 488982)
Outline: as §1

Measured: Potency

Sequence of M-phase phosphoprotein 8 (Homo sapiens) (Q99549 whole entry, looked up): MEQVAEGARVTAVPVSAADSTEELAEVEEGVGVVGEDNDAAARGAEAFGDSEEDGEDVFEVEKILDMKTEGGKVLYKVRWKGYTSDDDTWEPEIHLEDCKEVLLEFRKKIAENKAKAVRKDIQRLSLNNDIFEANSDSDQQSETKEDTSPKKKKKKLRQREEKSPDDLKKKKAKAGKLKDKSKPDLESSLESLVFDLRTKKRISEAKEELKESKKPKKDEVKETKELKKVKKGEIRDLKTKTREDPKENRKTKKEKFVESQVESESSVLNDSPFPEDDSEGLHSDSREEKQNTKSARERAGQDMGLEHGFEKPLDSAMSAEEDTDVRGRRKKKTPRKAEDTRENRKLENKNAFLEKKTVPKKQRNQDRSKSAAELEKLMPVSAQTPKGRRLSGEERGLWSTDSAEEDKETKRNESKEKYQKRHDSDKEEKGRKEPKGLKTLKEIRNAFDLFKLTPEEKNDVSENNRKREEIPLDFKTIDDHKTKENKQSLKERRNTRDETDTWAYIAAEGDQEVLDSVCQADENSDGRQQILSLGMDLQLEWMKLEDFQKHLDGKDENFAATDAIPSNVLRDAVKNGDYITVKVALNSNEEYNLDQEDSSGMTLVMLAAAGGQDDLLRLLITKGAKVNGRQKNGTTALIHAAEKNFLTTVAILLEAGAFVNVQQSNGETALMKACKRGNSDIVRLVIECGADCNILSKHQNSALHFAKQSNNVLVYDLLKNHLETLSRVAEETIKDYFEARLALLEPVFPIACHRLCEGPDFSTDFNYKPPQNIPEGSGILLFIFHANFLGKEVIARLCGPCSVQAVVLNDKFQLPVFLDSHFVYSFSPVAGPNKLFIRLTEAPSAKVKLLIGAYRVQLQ
Sequence of D(1A) dopamine receptor (Homo sapiens) (P21728 whole entry, looked up): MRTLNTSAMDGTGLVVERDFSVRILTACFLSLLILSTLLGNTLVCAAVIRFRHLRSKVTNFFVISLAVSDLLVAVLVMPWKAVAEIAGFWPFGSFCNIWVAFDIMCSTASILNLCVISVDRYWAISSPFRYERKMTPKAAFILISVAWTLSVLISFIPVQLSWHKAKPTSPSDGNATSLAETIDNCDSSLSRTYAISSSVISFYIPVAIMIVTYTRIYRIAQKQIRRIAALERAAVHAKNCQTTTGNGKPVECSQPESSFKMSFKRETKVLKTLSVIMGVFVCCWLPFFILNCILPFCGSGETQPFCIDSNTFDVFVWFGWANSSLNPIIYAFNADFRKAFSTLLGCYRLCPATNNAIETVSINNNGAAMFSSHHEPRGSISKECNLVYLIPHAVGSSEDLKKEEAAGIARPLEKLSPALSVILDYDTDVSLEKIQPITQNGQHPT
Sequence of Methanococcus maripaludis chaperonin (MmCpn) (Q6LX38 1-543): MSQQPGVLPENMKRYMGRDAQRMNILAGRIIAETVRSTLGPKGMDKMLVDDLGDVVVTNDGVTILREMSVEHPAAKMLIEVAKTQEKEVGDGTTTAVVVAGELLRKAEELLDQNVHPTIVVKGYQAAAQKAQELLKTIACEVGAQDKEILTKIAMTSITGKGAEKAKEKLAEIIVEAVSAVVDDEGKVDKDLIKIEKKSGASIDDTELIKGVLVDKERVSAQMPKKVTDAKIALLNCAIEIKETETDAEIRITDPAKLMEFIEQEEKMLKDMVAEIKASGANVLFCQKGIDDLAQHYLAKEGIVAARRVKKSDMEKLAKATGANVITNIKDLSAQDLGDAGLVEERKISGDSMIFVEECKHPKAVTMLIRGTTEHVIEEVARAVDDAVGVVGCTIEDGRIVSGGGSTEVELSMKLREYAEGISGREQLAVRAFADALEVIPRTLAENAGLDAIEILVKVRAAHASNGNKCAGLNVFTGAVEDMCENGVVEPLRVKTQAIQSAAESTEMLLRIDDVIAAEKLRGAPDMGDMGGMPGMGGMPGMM
Sequence of Transient receptor potential cation channel subfamily V member 1 (Homo sapiens) (Q8NER1 whole entry, looked up): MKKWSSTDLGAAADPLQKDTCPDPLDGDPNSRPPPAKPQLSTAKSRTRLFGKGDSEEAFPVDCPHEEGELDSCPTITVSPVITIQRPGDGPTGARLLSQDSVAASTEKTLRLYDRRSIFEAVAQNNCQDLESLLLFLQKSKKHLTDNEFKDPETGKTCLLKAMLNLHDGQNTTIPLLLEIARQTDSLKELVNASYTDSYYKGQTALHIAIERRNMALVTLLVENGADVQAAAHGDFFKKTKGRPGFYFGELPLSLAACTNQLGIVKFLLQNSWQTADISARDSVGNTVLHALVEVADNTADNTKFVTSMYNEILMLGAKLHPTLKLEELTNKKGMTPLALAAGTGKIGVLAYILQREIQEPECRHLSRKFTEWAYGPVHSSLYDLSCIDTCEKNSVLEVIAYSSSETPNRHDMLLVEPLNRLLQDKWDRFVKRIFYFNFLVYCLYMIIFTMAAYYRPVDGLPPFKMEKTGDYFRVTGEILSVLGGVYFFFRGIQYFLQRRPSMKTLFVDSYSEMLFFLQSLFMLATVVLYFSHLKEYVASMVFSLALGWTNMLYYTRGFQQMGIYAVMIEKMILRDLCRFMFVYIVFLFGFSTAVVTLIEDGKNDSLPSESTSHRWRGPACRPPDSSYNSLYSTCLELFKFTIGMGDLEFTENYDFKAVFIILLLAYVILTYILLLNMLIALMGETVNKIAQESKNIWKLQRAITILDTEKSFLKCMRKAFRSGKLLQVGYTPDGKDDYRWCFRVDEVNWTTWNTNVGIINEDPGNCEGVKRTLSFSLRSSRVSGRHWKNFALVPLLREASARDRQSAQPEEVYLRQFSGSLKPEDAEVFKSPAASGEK
Sequence of Thioredoxin reductase 1, cytoplasmic (Rattus norvegicus) (O89049 whole entry, looked up): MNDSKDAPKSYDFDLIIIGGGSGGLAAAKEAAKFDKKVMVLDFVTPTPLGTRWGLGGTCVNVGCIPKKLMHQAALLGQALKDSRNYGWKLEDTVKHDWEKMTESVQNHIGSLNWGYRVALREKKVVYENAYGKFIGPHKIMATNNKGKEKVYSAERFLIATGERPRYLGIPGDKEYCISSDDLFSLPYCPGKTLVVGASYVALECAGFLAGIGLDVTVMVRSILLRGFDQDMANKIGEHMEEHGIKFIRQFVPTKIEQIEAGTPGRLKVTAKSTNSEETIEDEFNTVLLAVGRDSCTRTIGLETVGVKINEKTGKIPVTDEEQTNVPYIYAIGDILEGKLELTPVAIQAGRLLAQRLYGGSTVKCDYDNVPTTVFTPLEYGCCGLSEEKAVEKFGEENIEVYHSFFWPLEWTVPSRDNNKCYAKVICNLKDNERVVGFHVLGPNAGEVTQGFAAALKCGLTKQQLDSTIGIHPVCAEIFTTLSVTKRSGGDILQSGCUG
Sequence of Flap endonuclease 1 (Homo sapiens) (P39748 whole entry, looked up): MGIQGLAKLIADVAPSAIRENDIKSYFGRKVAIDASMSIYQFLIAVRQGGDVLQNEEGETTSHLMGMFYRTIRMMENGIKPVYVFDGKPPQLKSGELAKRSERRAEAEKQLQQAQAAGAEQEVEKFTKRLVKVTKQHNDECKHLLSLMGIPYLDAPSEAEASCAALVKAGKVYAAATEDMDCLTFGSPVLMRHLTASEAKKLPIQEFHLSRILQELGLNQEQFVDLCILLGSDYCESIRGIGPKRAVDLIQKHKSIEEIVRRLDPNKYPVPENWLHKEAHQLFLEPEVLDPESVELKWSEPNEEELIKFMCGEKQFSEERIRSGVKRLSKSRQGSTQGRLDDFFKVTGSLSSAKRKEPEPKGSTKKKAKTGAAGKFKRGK
Sequence of Thyrotropin receptor (Homo sapiens) (P16473 whole entry, looked up): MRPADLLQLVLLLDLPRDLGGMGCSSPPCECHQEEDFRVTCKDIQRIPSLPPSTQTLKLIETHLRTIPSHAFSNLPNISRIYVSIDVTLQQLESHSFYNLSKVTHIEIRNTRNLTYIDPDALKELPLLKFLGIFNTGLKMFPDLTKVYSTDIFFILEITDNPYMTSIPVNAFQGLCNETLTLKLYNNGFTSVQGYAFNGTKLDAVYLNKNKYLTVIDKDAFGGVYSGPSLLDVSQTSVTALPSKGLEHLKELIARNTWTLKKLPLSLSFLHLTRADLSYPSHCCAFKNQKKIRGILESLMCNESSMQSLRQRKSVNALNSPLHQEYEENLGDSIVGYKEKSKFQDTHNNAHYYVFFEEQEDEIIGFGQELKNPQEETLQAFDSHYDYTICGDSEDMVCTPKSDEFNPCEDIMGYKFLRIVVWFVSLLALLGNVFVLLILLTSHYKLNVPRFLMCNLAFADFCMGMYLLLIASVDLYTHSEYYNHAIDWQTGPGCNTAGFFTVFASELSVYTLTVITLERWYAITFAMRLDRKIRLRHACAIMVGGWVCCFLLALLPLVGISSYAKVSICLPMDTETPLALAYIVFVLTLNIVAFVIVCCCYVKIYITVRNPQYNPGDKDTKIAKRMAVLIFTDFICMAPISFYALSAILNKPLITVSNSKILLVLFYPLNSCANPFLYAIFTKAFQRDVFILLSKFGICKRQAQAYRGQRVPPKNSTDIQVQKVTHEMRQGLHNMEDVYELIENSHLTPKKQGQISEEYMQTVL
Sequence of Chromobox protein homolog 1 (Homo sapiens) (P83916 whole entry, looked up): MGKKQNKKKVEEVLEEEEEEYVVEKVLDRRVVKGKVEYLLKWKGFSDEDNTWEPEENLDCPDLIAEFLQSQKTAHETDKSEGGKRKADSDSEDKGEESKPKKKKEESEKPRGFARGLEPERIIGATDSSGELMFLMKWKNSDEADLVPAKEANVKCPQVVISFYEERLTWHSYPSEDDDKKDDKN

CCCCCCCCCCCCCCCC(=O)NCCO
inactive: all assays above

Nc1ncnc2c1ncn2[C@@H]1O[C@H](CO)[C@@H](O)[C@H]1O
not listed: [7] | [8]
inactive: all other assays above

CC(=O)OCC(=O)[C@@]1(O)CC[C@H]2[C@@H]3CCC4=CC(=O)CC[C@]4(C)[C@H]3C(=O)C[C@@]21C
not listed: [8]
inactive: all other assays above

CCCn1cnc2c1c(=O)n(CCCCC(C)=O)c(=O)n2C
inactive: all assays above

CN(C)CCOC(C)(c1ccccc1)c1ccccn1 (stereo not given)
inactive: all assays above

CSc1ccc2c(c1)N(CCC1CCCCN1C)c1ccccc1S2 (stereo not given)
active: [4] 11.2 µM | [5] 28.2 µM
not listed: [7] | [10]
inactive: all other assays above

Nc1cc(=O)[nH]c(N)n1
inactive: all assays above

C#CCN(C)Cc1ccccc1
not listed: [7]
inactive: all other assays above

CCN(CC)CCNC(=O)c1cc(Cl)c(N)cc1OC
inactive: all assays above

CC(C(O)c1ccc(O)cc1)N1CCC(Cc2ccccc2)CC1 (stereo not given)
active: [9] 11.2 µM
not listed: [7] | [8]
inactive: all other assays above

COc1ccc(Cl)cc1C(=O)NCCc1ccc(S(=O)(=O)NC(=O)NC2CCCCC2)cc1
inactive: all assays above

NC1CCN(c2cccc(Cl)n2)CC1
not listed: [8]
inactive: all other assays above

C[C@](N)(Cc1ccc(O)cc1)C(=O)O
inactive: all assays above

CN(C)CC[C@@H](c1ccc(Cl)cc1)c1ccccn1
inactive: all assays above

CC(C)(C(=O)O)c1ccc(C(O)CCCN2CCC(C(O)(c3ccccc3)c3ccccc3)CC2)cc1 (stereo not given)
inactive: all assays above

CC(C)C(=O)c1c(C(C)C)nn2ccccc12
not listed: [8]
inactive: all other assays above

OCCN1CCN(CCCN2c3ccccc3Sc3ccc(Cl)cc32)CC1
active: [4] 28.2 µM | [5] 31.6 µM
not listed: [7] | [9]
inactive: all other assays above

C[C@]12CC[C@@H]3c4ccc(O)cc4CC[C@H]3[C@@H]1CCC2=O
not listed: [8]
inactive: all other assays above

CC1=C(CC(=O)O)c2cc(F)ccc2/C1=C\c1ccc(S(C)(=O)=O)cc1
active: [5] 0.006 µM
not listed: [8]
inactive: all other assays above

CC(CN(C)C)CN1c2ccccc2CCc2ccccc21 (stereo not given)
active: [5] 28.2 µM
not listed: [7]
inactive: all other assays above

CC(C)(C)[C@]1(O)CCN2C[C@H]3c4ccccc4CCc4cccc(c43)[C@@H]2C1
inactive: [1] | [2] | [3] | [4] | [5] | [6]

C=Cc1c(C)c2cc3[nH]c(cc4nc(cc5nc(cc1[nH]2)C(C)=C5CCC(=O)O)C(CCC(=O)O)=C4C)c(C)c3C=C
active: [2] 13.4 µM | [6] 31.6 µM
inactive: all other assays above

CCN(CC)CCOC(=O)C1(C2CCCCC2)CCCCC1
not listed: [9]
inactive: all other assays above

CN1CCN(C2Cc3ccccc3Sc3ccc(Cl)cc32)CC1 (stereo not given)
active: [5] 14.1 µM
not listed: [7] | [9]
inactive: all other assays above

CC(C)(C)c1onc(OCP(=O)(O)O)c1CC(N)C(=O)O (stereo not given)
inactive: all assays above

CC[C@H]1CN2CCc3cc(OC)c(OC)cc3[C@@H]2C[C@@H]1C[C@H]1NCCc2cc(OC)c(OC)cc21
not listed: [3] | [7] | [8]
inactive: all other assays above

O=C1N=C(O)CN1/N=C/c1ccc(-c2ccc([N+](=O)[O-])cc2)o1
not listed: [1] | [5] | [7]
inactive: all other assays above

Cc1cc(N)c2ccccc2[n+]1CCCCCCCCCC[n+]1c(C)cc(N)c2ccccc21
active: [3] 21.2 µM | [4] 50.1 µM
not listed: [5]
inactive: all other assays above

CNCC(O)c1ccc(O)c(O)c1 (stereo not given)
not listed: [2] | [3] | [9]
inactive: all other assays above

CN(C)CCCN1c2ccccc2Sc2ccc(Cl)cc21
active: [4] 35.5 µM
inactive: [1] | [2] | [3] | [6] | [8]

N=c1c[n+](N2CCOCC2)[n-]o1
not listed: [2]
inactive: all other assays above

C[C@H]1O[C@@H](n2cc(F)c(=O)[nH]c2=O)[C@H](O)[C@@H]1O
inactive: [4] | [7] | [8]

CNCCC(Oc1ccc(C(F)(F)F)cc1)c1ccccc1 (stereo not given)
not listed: [5] | [7] | [9]
inactive: all other assays above

C[C@]12C[C@H](O)[C@H]3[C@@H](CCC4=CC(=O)CC[C@@]43C)[C@@H]1CC[C@@H]2C(=O)CO
not listed: [7] | [8]
inactive: all other assays above

CNC(=O)Oc1ccc2c(c1)[C@]1(C)CCN(C)[C@@H]1N2C
not listed: [4]
inactive: all other assays above

NC(N)=NCCC[C@H](N)C(=O)O
not listed: [3] | [5]
inactive: all other assays above

CNCCCC1c2ccccc2C=Cc2ccccc21
not listed: [3] | [6] | [7]
inactive: all other assays above

CC(C)NC[C@H](O)c1ccc(O)c(O)c1
not listed: [2] | [10]
inactive: all other assays above

COC(=O)C1=C(C)NC(C)=C(C(=O)OC)C1c1ccccc1[N+](=O)[O-]
inactive: [1] | [3] | [6] | [7] | [8] | [9]

CSc1ccc2c(c1)C(N1CCN(C)CC1)Cc1ccccc1S2 (stereo not given)
active: [4] 44.7 µM | [5] 39.8 µM
not listed: [7] | [8]
inactive: all other assays above

CN(C)CCCN1c2ccccc2CCc2ccccc21
inactive: [6] | [8] | [9]

CC1=C(CC(=O)O)c2cc(F)ccc2/C1=C\c1ccc(S(C)=O)cc1 (stereo not given)
not listed: [2] | [5] | [7]
inactive: all other assays above

NC(=O)c1ncn([C@@H]2O[C@H](CO)[C@@H](O)[C@H]2O)n1
not listed: [3] | [8]
inactive: all other assays above

CN(C)CCC=C1c2ccccc2CCc2ccccc21
inactive: [1] | [2] | [3] | [6] | [8] | [9]

CCN(CC)CCCC(C)Nc1c2ccc(Cl)cc2nc2ccc(OC)cc12 (stereo not given)
inactive: [1] | [2] | [6] | [8] | [10]
active: [3] 15 µM | [9] 11.2 µM

CCN(CC)C(C)CN1c2ccccc2Sc2ccccc21 (stereo not given)
active: [5] 0.0299 µM
not listed: [2] | [7] | [8]
inactive: all other assays above
